Bioassay records deposited in PubChem by Broad Institute.
Most compounds without a hit are left out; they make up all but 4.1% or so of the library.
NSD2 inh: blocks human histone methyltransferase NSD2. O96028. NSD2 peptide methylation, AlphaScreen, 120 min. inhibition, % at 12.5 µM. 310,000 tested, 0.54% active. AID 743445; in the data active means inhibition above about 50%
ALR inh: inhibitors of human sulfhydryl oxidase ALR; purified ALR, DTT oxidation, H2O2 HRP-luminol luminescence; inhibition, % (no concentration beside the values); 290,000 tested, 3.8% active; AID 485317;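 active means mean replicate inhibition above about 79%, with every replicate also reaching it, limit read from the data; inconclusive means only one of the two criteria met; inactive means mean below limit and not every replicate reaching it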
Target sequence (P55789 whole entry, looked up): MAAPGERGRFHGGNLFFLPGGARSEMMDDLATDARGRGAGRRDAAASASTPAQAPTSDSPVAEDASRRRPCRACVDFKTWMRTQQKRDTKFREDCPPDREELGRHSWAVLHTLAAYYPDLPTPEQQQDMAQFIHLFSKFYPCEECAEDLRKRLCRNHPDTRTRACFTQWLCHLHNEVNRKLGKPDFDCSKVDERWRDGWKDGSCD
PglD DTNB: PglD (C. jejuni) enzyme inhibition | purified PglD enzyme, DTNB colorimetric CoA detection | inhibition, % at 12.5 µM | 360,000 tested, 0.098% active | AID 602405; in the data active means inhibition above about 16%, passing the limit was not always enough; inconclusive means no clear call, values can overlap the other calls
HIV Env fusion: HIV envelope-mediated fusion inhibition; HeLa-JRFL Env/CEM21 cell fusion, luciferase; inhibition, % at 12.3 µM; 360,000 tested, 1.1% active; AID 651610;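 active means mean replicate inhibition score of at least 50 and every replicate individually at or above 50; inconclusive means only one of the two criteria met; inactive means mean below 50 and not all replicates reaching 50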;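 further: 0% = plate neutral controls and 100% = maraviroc near 300 nM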
F508del corr: CFTR F508del correction in bronchial cells; CFBE cells, YFP halide quenching; stimulated with forskolin plus potentiator P3; % fluorescence drop versus neutral controls; activity (quench increase), % at 7.58 µM; 350,000 tested, 0.36% active; AID 720511;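 active means mean added fluorescence quench of at least 8% versus neutral control, with both replicates also reaching 8%; inconclusive means only one of the mean or replicate conditions met; inactive means mean below 8% and not both replicates reaching 8%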;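 further: cells transiently co-express mutant CFTR-F508del with the halide-sensitive YFP; corrector assay measuring rescue of mutant channel to the surface after 24 h compound exposure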
CASP6 VEID inh: inhibitors of human caspase-6 | P55212 | purified caspase-6, Z-VEID-R110 cleavage fluorescence | inhibition, % at 12.5 µM | 350,000 tested, 0.53% active | AID 686996;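 active means mean inhibition across replicates at least about 35%, with every replicate also reaching that limit, limit read from the data; inconclusive means only one of the two criteria met; inactive means neither criterion met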;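 further: 0% = median of neutral control wells and 100% = no fluorescence left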
Target sequence (P55212 24-179 limits assumed): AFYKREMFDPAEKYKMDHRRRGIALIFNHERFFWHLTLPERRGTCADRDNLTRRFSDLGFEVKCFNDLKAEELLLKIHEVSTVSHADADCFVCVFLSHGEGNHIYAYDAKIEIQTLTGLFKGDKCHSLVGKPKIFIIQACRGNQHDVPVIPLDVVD
Target sequence (P55212 194-293 limits assumed): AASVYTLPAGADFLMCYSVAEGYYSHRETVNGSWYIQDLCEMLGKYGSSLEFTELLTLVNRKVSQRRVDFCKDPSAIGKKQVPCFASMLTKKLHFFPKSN
* marks the source's active call; other numbers are inactive results.

Results for C[C@@H]1CN([C@@H](C)CO)C(=O)c2c(c3ccccc3n2C)-c2ccccc2CO[C@H]1CN(C)C(=O)Oc1ccccc1 ?
F508del corr: -1; CASP6 VEID inh: -1

Results for O=C(Nc1ccncc1)c1cccn(Cc2ccccc2)c1=O ?
NSD2 inh: -1; ALR inh: 12; HIV Env fusion: 56*; F508del corr: 0; CASP6 VEID inh: 6

What do the screens show for `CN(C)C1C(=O)C(C(N)=O)=C(O)C2(O)C(=O)C3=C(O)c4c(O)cccc4C(C)(O)C3C(O)C12` (centres undefined)?
ALR inh: 7; PglD DTNB: -4; HIV Env fusion: 63*; F508del corr: -4; CASP6 VEID inh: 53*

What do the screens show for `COc1cc(C(=O)OC2C[C@H]3CC[C@@H](C2)N3)ccc1O` (some centres undefined)?
NSD2 inh: 4; ALR inh: 84*; PglD DTNB: -6; HIV Env fusion: -59; F508del corr: 4; CASP6 VEID inh: -7

How did CN(C)c1ccc(C=C2C(=O)NC(=S)NC2=O)cc1 do in these assays?
NSD2 inh: 8; PglD DTNB: -6; HIV Env fusion: -9; F508del corr: -3; CASP6 VEID inh: 3

What do the screens show for `COC(=O)C1=C(c2ccc(F)cc2OCc2ccccc2)C[C@@H]2CC[C@H]1N2C(=O)NC1Cc2ccccc2C1`?
ALR inh: -5; PglD DTNB: -2; HIV Env fusion: 57*; F508del corr: -2; CASP6 VEID inh: 4

What do the screens show for `Cc1ccc2c(C)c3ccc4ccccc4c3c[n+]2c1`?
NSD2 inh: 11; HIV Env fusion: 2; F508del corr: 9.2*; CASP6 VEID inh: -11

How did CCC(=NCc1ccc(F)cc1)c1c(O)n(C)c(=O)n(C)c1=O do in these assays?
ALR inh: 2; PglD DTNB: 10; HIV Env fusion: 80*

How did COc1cccc(-c2ccc([C@H]3[C@@H](CO)N4CCCCN(C(=O)Cc5ccncc5)C[C@H]34)cc2)c1 do in these assays?
PglD DTNB: 2; F508del corr: -2; CASP6 VEID inh: 2

How did COCCNC(=O)c1c(N)n(CCC(C)C)c2nc3ccccc3nc12 do in these assays?
NSD2 inh: -55; ALR inh: 28; PglD DTNB: 3; HIV Env fusion: 59*

How did CN(C)C(=O)On1c(-c2ccccc2)nc2ccc(Cl)cc21 do in these assays?
NSD2 inh: 1; ALR inh: -20

How did CC(N)C(=O)NC1C2C(=C(O)CC(O)C2O)C(=O)OC1(C)C(Cl)Cl (centres undefined) do in these assays?
NSD2 inh: -1; HIV Env fusion: 99*; F508del corr: -4; CASP6 VEID inh: 0

What do the screens show for `COC(=O)[C@H]1[C@H](CO)[C@H]2Cn3c(ccc(/C=C/c4ccccc4)c3=O)[C@@H]1N2C(=O)C1CC1`?
PglD DTNB: -1; CASP6 VEID inh: 3

What do the screens show for `CC=CC(C)=CC(C)C(=O)CC(O)CC1CC(=O)NC(=O)C1` (centres undefined)?
NSD2 inh: -2; HIV Env fusion: 24; F508del corr: 10*; CASP6 VEID inh: 1

What do the screens show for `Cc1nc(C)c(C(=O)NN=Cc2ccc(N(CCCl)CCCl)cc2)s1`?
NSD2 inh: 0; HIV Env fusion: inconclusive; F508del corr: 8.7*; CASP6 VEID inh: -3

Results for COCCCNC(=O)c1c(N)n(Cc2ccco2)c2nc3ccccc3nc12 ?
NSD2 inh: -10; ALR inh: 10; PglD DTNB: 3; HIV Env fusion: 4; F508del corr: -1; CASP6 VEID inh: 1

How did CC1CCC(C(C)C)C(OC(=O)Cn2c(COc3ccccc3)[n+](C)c3ccccc32)C1 (centres undefined) do in these assays?
ALR inh: -7; PglD DTNB: -12; HIV Env fusion: 78*; F508del corr: 1; CASP6 VEID inh: 24

How did CC[C@H](C)[C@@H]1NC(=O)CNC(=O)c2csc(n2)[C@H](C(C)(C)O)OC(=O)C(C)(C)[C@H](CCCC(C)(Cl)Cl)OC(=O)c2csc1n2 do in these assays?
PglD DTNB: -6; F508del corr: -12; CASP6 VEID inh: 40*

How did CCN(CC)c1ccc(CNCCc2ccccc2F)cc1 do in these assays?
NSD2 inh: 22; ALR inh: 99*; HIV Env fusion: 23; F508del corr: 7; CASP6 VEID inh: -2

How did C[C@]12CCC3=C4CCC(=O)C=C4CC[C@H]3C1CC[C@@H]2O (some centres undefined) do in these assays?
NSD2 inh: 13; ALR inh: -19; PglD DTNB: -10; HIV Env fusion: 56*; F508del corr: -2; CASP6 VEID inh: 1

What do the screens show for `Cc1ccc(CNCCc2ccccc2F)cc1`?
NSD2 inh: 1; ALR inh: -4; HIV Env fusion: -6; CASP6 VEID inh: -2

What do the screens show for `O=C(Cc1ccccn1)N1CCCCN2[C@H](C1)[C@@H](c1ccc(-c3ccccc3F)cc1)[C@@H]2CO`?
PglD DTNB: 1; F508del corr: 1; CASP6 VEID inh: -4

How did COCCNC(=O)N1[C@H]2CC[C@@H]1C(C(=O)OC)=C(c1ccc(-c3ccccc3)c(F)c1)C2 do in these assays?
ALR inh: -4; PglD DTNB: -2; HIV Env fusion: 57*; F508del corr: 1; CASP6 VEID inh: 2

Results for Cc1[nH]c2ccc(O)cc2c1CCN ?
ALR inh: 96*; PglD DTNB: 2; HIV Env fusion: 16; F508del corr: -3

How did COC(=O)C1=C(c2ccc(F)cc2OCc2ccccc2)C[C@@H]2CC[C@H]1N2C(=O)NCc1ccc(F)cc1 do in these assays?
ALR inh: 1; PglD DTNB: -2; HIV Env fusion: 2; F508del corr: -1; CASP6 VEID inh: 0

How did CC1(O)CCN2C(=O)CCc3cccc1c32 (centres undefined) do in these assays?
NSD2 inh: 4; ALR inh: 97*; PglD DTNB: -3; HIV Env fusion: 26; F508del corr: 0; CASP6 VEID inh: 6

Results for O=C(Cc1ccncc1)N1CCCCN2[C@H](C1)[C@H](c1ccc(C#CC3(O)CCCC3)cc1)[C@@H]2CO ?
PglD DTNB: 3; F508del corr: -1; CASP6 VEID inh: 1

What do the screens show for `CCC(C)N1C(=O)/C(=C\c2cc3c4c(c2)CCCN4CCC3)C(=O)NC1=S` (centres undefined)?
NSD2 inh: 22; ALR inh: 99*; PglD DTNB: -7; HIV Env fusion: -57; CASP6 VEID inh: 3

What do the screens show for `N#Cc1c(/N=C/c2c(O)n(Cc3ccco3)c(=O)[nH]c2=O)sc2c1CCCC2`?
NSD2 inh: 25; ALR inh: 82*; PglD DTNB: -2

What do the screens show for `CCN(CC)c1ccc(C=C2C(=O)NC(=S)NC2=O)cc1`?
NSD2 inh: 6; ALR inh: 99*; PglD DTNB: 0; HIV Env fusion: -3; F508del corr: 1; CASP6 VEID inh: 6
